Laboratory results as given in PubChem BioAssay AID602124 (The Scripps Research Institute Molecular Screening Center, 2011).
Out of some 1,300 compounds screened, about 630 (48%) were called active. Rule as the data show it: active = inhibition above about 6.5%; inactive = the rest. The set was probably picked from earlier hits. The list is a sample of the results.

What follows are molecules tested against Tyrosine-protein kinase ABL1 (Homo sapiens) + Ras and Rab interactor 1 (Homo sapiens) (UniProt P00519+Q13671) (assay: Rin1-Abl binding inhibitor retest, confirmation, biochemical, TR-FRET (AID 602124)). Conditions: purified proteins, at 7.35 µM, stronger effect = higher value.
Sequence of Tyrosine-protein kinase ABL1 (Homo sapiens) + Ras and Rab interactor 1 (Homo sapiens) (P00519 whole entry, looked up): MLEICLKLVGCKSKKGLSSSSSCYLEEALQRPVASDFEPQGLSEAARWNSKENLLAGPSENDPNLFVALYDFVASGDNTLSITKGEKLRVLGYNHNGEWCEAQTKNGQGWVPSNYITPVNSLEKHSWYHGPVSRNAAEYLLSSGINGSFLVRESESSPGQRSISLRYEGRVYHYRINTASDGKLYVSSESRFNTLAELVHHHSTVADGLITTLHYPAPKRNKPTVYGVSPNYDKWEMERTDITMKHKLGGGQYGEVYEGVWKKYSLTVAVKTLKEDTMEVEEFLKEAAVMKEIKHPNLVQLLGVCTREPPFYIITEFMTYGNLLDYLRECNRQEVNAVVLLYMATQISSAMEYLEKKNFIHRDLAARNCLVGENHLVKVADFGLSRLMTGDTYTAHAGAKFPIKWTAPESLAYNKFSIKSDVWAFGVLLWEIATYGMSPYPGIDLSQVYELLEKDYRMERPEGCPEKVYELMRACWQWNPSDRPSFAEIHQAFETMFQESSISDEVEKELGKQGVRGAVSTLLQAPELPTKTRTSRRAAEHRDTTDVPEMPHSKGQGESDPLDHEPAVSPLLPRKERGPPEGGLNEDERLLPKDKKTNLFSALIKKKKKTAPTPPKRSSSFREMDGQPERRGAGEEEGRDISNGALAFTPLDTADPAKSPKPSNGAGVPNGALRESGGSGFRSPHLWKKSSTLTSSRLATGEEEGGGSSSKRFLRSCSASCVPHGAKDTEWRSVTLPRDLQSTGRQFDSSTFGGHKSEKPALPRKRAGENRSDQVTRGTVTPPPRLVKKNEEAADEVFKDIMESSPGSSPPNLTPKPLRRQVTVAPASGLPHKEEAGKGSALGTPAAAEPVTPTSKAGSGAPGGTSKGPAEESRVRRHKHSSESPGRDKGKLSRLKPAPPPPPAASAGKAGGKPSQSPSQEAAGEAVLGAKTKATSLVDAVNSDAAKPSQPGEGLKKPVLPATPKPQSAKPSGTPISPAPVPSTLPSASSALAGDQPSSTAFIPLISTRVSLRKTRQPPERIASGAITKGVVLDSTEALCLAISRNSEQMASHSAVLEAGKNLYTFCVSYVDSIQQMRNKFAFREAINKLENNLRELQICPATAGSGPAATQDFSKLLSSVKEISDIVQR
Sequence of Tyrosine-protein kinase ABL1 (Homo sapiens) + Ras and Rab interactor 1 (Homo sapiens) (Q13671 whole entry, looked up): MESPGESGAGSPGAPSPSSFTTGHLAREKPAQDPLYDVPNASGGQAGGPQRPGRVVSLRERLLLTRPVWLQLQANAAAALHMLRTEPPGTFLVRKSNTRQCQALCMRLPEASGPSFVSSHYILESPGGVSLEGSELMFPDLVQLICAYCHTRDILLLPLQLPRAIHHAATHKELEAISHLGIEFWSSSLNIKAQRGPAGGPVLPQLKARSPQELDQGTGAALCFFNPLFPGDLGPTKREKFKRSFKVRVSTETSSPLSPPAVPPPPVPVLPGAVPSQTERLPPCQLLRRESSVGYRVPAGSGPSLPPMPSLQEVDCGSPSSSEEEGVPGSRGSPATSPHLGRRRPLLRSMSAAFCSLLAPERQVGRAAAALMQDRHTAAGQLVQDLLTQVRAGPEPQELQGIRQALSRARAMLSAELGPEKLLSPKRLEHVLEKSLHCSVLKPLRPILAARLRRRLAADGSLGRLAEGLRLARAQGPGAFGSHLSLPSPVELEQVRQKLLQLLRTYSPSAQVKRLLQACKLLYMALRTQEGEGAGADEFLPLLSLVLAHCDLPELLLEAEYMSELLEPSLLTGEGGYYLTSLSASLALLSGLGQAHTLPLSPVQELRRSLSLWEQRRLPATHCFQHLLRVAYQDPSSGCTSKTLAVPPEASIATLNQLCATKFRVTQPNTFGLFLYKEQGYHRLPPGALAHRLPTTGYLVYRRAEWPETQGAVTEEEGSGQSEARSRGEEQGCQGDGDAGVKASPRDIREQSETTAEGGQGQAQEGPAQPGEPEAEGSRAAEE
`O=C(COc1ccc(S(=O)(=O)NCCc2ccccc2)cc1)N1CCCC1` was tested, and the inhibition was -1.2% (inactive).
In the case of `CN(C)c1ccc(N/C=C/C(=O)C(F)(F)F)cc1`, the inhibition is reported as -4.29% (inactive).
`CCOC(=O)N1CCN(C(=O)C2CCCN(c3ncnc4c3sc3cccc(F)c34)C2)CC1` (stereo not given) was tested, and the inhibition was 9.09% (active).
For `O=C(NNc1c2ccccc2nc2ccccc12)c1cc2ccccc2cc1O`, the inhibition was 1.57% (inactive).
In the case of `Oc1c(CN2CCN(c3ccc(F)cc3)CC2)cc(Cl)c2cccnc12`, the inhibition is reported as -0.1% (inactive).
In the case of `Cc1cc(NC(=O)CSCC(=O)NC(C)c2ccccc2)no1` (stereo not given), the inhibition is reported as 0.39% (inactive).
In the case of `Cc1ccccc1CN1C[C@@H]2C[C@@H](c3ccc4nsnc4c3)N3CCC[C@@]23C1=O`, the inhibition is reported as 22% (active).
In the case of `O=C(Nc1ccc(S(=O)(=O)Nc2ncccn2)cc1)c1cncc(Br)c1`, the inhibition is reported as 1.84% (inactive).
`CCOC(=O)CN(C(=O)COc1nc(C)cc(C)c1C#N)c1ccc(Cl)cc1` was tested, and the inhibition was 0.28% (inactive).
In the case of `CSc1ncnc2c1ncn2CC(=O)C1CCC2C3CCC4=CC(=O)CCC4(C)C3CCC12C` (stereo not given), the inhibition is reported as 11.9% (active).
With `CCc1ccc(CN(C)C(C)C(=O)Nc2ccc(S(=O)(=O)N3CCCC3)cc2)cc1` (stereo not given) the inhibition was -1.11% (inactive).
For `NS(=O)(=O)c1ccc(CCNC(=O)Nc2ccc(Cl)cc2)cc1`, the inhibition was -1.53% (inactive).
`O=C(Nc1ccc(OC(F)(F)F)cc1)c1ccc2c(c1)no[n+]2[O-]` was tested, and the inhibition was -0.65% (inactive).
For `CC(OC(=O)c1ccccc1NCCO)C(=O)Nc1ccnn1C(C)C` (stereo not given), the inhibition was 53.2% (active).
For `Nc1nc2n(n1)C(c1ccco1)CC(c1ccc(Cl)c(Cl)c1)N2` (stereo not given), the inhibition was 0.66% (inactive).
`CC(C)CNS(=O)(=O)c1ccc(C(=O)Nc2ccc3c(c2)OCO3)cc1` was tested, and the inhibition was -0.58% (inactive).
For `CN(C(=O)c1ccc(NC(=O)Cc2cccc(NC(=O)C3CCN(C(=O)c4ccccc4)CC3)c2)cc1)C1CC1`, the inhibition was 26% (active).
In the case of `C#CCOCCOCCOCCNc1nc(N2CCN(C(=O)C(Cc3ccc(O)cc3)n3cc(C(N)CC(C)C)nn3)CC2)nc(N2CCN(C(=O)C(Cc3ccc(O)cc3)n3cc(C(N)C(C)CC)nn3)CC2)n1` (stereo not given), the inhibition is reported as 13.9% (active).
In the case of `CN(CC(=O)Nc1ccc(F)cc1)CC(=O)Nc1ccc(Cl)c(S(=O)(=O)N2CCOCC2)c1`, the inhibition is reported as 0.32% (inactive).
For `CCOc1ccc(CNC(=O)C2CCCN(c3nnc(C)c4c(C)n(-c5ccccc5)nc34)C2)cc1` (stereo not given), the inhibition was 12.6% (active).
For `O=c1c2c(nc3n1CCCCC3)sc1c(O)cccc12`, the inhibition was 14.5% (active).
For `NC1=CC(=O)C(=O)c2cccnc21`, the inhibition was 19.5% (active).
In the case of `CCCn1c(N)c(C(=O)CSc2nnc(-c3cccnc3)n2-c2ccc(C)cc2C)c(=O)[nH]c1=O`, the inhibition is reported as 13.8% (active).
With `OC[C@@H]1CN(Cc2ccc(Cl)cc2)C[C@H](n2cnc3c(NCc4ccncc4)ncnc32)O1` the inhibition was 2.98% (inactive).
`CC(CCO)Nc1nc2c([nH]1)c(=O)n(C)c(=O)n2C` (stereo not given) was tested, and the inhibition was 1.44% (inactive).
In the case of `Cc1cccc(N(C)C(=O)CN2C(=O)COc3ccc(S(=O)(=O)N4CCCCCC4)cc32)c1`, the inhibition is reported as 7.15% (active).
`Cc1c(CC(=O)N2CCN(C(=O)C3COc4ccccc4O3)CC2)c(=O)oc2c(O)c(O)ccc12` (stereo not given) was tested, and the inhibition was 8.45% (active).
In the case of `COC(=O)c1ccc(COC(=O)C2CCN(S(=O)(=O)c3c(Cl)cccc3Cl)CC2)o1`, the inhibition is reported as 16.6% (active).
With `O=C(CC1SCCNC1=O)Nc1ccc(Cl)cc1` (stereo not given) the inhibition was 12.1% (active).
In the case of `C=C1c2c(Cl)ccc(O)c2C(O)=C2C(=O)[C@]3(O)C(O)=C(C(N)=O)C(=O)[C@@H](N(C)C)[C@@H]3[C@@H](O)C12` (stereo not given in full), the inhibition is reported as 13.9% (active).
With `Cc1cc2ccccc2n1CCNC(=O)COc1ccc2ccccc2c1` the inhibition was 0.15% (inactive).
With `Nc1cc(=O)c2[nH]cnc2[nH]1` the inhibition was 18.1% (active).
With `Cc1ccc(-n2c(SCC(=O)NCc3ccc4c(c3)OCO4)nnc2-c2cccnc2)c(C)c1` the inhibition was 12.5% (active).
In the case of `O=C(c1cn(-c2ccccc2)nc1-c1cc2ccccc2oc1=O)N1CCOCC1`, the inhibition is reported as -4.12% (inactive).
`Cc1ccccc1C(=O)N1CCC(C(=O)Nc2ccc(S(=O)(=O)N(C)C(C)C)cc2)CC1` was tested, and the inhibition was 9.43% (active).
In the case of `O=c1cc(CO)oc(CN2CCC(Cc3ccccc3)CC2)c1O`, the inhibition is reported as -3.76% (inactive).
With `C[C@@H]1CN([C@H](C)CO)S(=O)(=O)c2ccc(C#C[C@@H](C)O)cc2O[C@@H]1CN(C)Cc1ccc(-c2ccccc2)cc1` the inhibition was 32.5% (active).
With `C=CCn1c2ccccc2c2nnc(SCc3[nH]c(=O)[nH]c3C(=O)CCCCC(=O)OCC)nc21` the inhibition was 71.5% (active).
`Cc1ccc(C(NC(=O)C2CCN(CCOc3ccc(Cl)cc3Cl)CC2)c2ccccn2)cc1` (stereo not given) was tested, and the inhibition was 0.23% (inactive).
With `CCOC(=O)N1CCC(c2cc(=O)n(-c3ccccc3)[nH]2)CC1` the inhibition was -2.37% (inactive).
For `CN(Cc1c(F)cccc1Cl)C(=O)CNC(=O)c1ccc2c(c1)OCO2`, the inhibition was 45.8% (active).
For `COCCNC(=O)Nc1ccc2nc(-c3ccco3)c(-c3ccco3)nc2c1`, the inhibition was 5.72% (inactive).
In the case of `C=CCn1cc(C(=O)NCc2ccc(Cl)cc2)c(=O)c2cc(S(=O)(=O)N(CC)CC)ccc21`, the inhibition is reported as 0.48% (inactive).
With `CCc1cc2c(N3CCN(c4nnc(CC)s4)CC3)ncnc2s1` the inhibition was 4.08% (inactive).
In the case of `CCOC(=O)N1CCN(C(=O)C2CCN(c3ncnc4c3sc3cccc(F)c34)CC2)CC1`, the inhibition is reported as 28.5% (active).
`O=c1ccc2c(-c3ccccc3S(=O)(=O)O)c3ccc(O)c(O)c3oc-2c1O` was tested, and the inhibition was 67% (active).
In the case of `O=C(CNCc1ccco1)Nc1cc(S(=O)(=O)N2CCOCC2)ccc1N1CCCC1`, the inhibition is reported as -1.42% (inactive).
For `Cc1nn(-c2ncc(C(F)(F)F)cc2Cl)c(=O)n1-c1ccccc1`, the inhibition was -0.89% (inactive).
`CC(=O)Nc1ccc(CN2CCC(Oc3ccc(C(=O)N4CCCC4)cc3)CC2)cc1` was tested, and the inhibition was 3.99% (inactive).
In the case of `CC(=O)NC(c1cccs1)c1cc(Br)c2cccnc2c1O` (stereo not given), the inhibition is reported as 15.9% (active).
`Oc1cccc2cc(-c3ccncc3)cnc12` was tested, and the inhibition was 20.6% (active).
With `CCOc1ccc(-n2c(SCC(=O)NC3CCS(=O)(=O)C3)nnc2-c2cccnc2)cc1` (stereo not given) the inhibition was 3.68% (inactive).
For `COc1ccc(CNC(=O)c2cc(C(=O)C3CC3)c[nH]2)cc1`, the inhibition was 1.47% (inactive).
`COc1cc(C(=S)N2CCOCC2)ccc1O` was tested, and the inhibition was -2.83% (inactive).
In the case of `CCOc1ccc(S(=O)(=O)N2CCCCC2)cc1NC(=O)CN1CCCC1c1cccs1` (stereo not given), the inhibition is reported as 0.05% (inactive).
